Records with an inconclusive call do not appear. Active and inactive are the calls of the source. Unless noted, calls follow the shape of the full dose curve.
Key:
[1] = Nuclear factor erythroid 2-related factor 2/antioxidant responsive element (Nrf2/ARE) small molecule agonists: qHTS cell viability counter screen in human keratinocytes (AID 1919968; active = well fitted curve in the direction sought with a large enough effect in the repeat runs; an effect the other way counts as inactive or inconclusive; also: nearly all actives have a fitted effect of over 55% in size)
Procedure, shortened: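 Cytotoxicity was multiplexed with the Nrf2/ARE luciferase assay in the same wells. Stably transfected HaCaT keratinocytes were treated with test compounds for 23 h at 37 C. Cell viability was then measured by CellTiter-Fluor fluorescence.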

[2] = Nuclear factor erythroid 2-related factor 2/antioxidant responsive element (Nrf2/ARE) small molecule agonists: luciferase reporter gene qHTS assay in human keratinocytes (AID 1919969); also: nearly all actives have a fitted effect of over 35% in size
[3] = biological target: Gonadotropin-releasing hormone receptor (Homo sapiens) (UniProt P30968); assay: Human gonadotropin-releasing hormone receptor (GnRHR) small molecule agonists, calcium flux assay in GnRHR-HEK293 cells (AID 1920063); also: nearly all actives have a fitted effect of over 35% in size
Procedure, shortened: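 Agonist activity was measured as intracellular calcium flux in HEK293 cells engineered to stably express human GnRHR. After dye loading for 1 hour at 37 C, compounds in DMSO were added and fluorescence was followed for 3 minutes.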

[4] = biological target: KiSS-1 receptor (Homo sapiens) (UniProt Q969F8); assay: Human kisspeptin (KISS1R) small molecule agonists, calcium flux assay in KISS1R-HEK293 cells (AID 1920064; active = well fitted curve in the direction sought with a large enough effect in the repeat runs; an effect the other way counts as inactive or inconclusive)
Procedure, shortened: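 Agonist activity is monitored as intracellular calcium rise in engineered HEK293 cells carrying human KISS1R. Cells are dye-loaded for 1 h at 37 C before compound addition, and fluorescence is recorded for 3 min.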

[5] = G protein-coupled receptor (GPCR) small molecule agonists, calcium flux assay: HEK293 wild type cell line counter screen (AID 1920065)
Procedure, shortened: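 Seed cells, incubate 18 h (37 C, 5% CO2); add calcium dye, 1 h at 37 C; pin-transfer compounds, ATP control or DMSO; read fluorescence 480/540 nm each second for 3 min.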

[6] = p53 small molecule agonists, cell-based qHTS assay with human liver microsomes (AID 1963577)
Procedure, shortened: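 Fluorescence of the beta-lactamase reporter in p53RE-bla cells, detected with LiveBLAzer substrate (2 h, room temperature, dark), served as the read-out after 16 h compound exposure at 37 C with human liver microsomes and NADPH, each 0.5 mg/mL final.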

[7] = p53 small molecule agonists, cell-based qHTS assay with rat liver microsomes (AID 1963578)
Procedure, shortened: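 Cells carrying a p53 response element–beta-lactamase reporter were plated and rested 5 h, then dosed with compound in DMSO plus rat liver microsomes and NADPH, each at 0.5 mg/mL final. After 16 h at 37 C, LiveBLAzer substrate was added for 2 h.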

[8] = p53 small molecule agonists, cell-based qHTS assay with human liver microsomes: qHTS cell viability counter screen (AID 1963579); also: nearly all actives have a fitted effect of over 45% in size
Procedure, shortened: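 Cytotoxicity counter screen: p53RE-bla, 4,000 cells/well; 5 h settle, 37 C/5% CO2; cpd + HLM 0.5 mg/mL + NADPH 0.5 mg/mL (final); 16 h, 37 C; CellTiter-Glo, 30 min RT, luminescence.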

[9] = p53 small molecule agonists, cell-based qHTS assay with rat liver microsomes: qHTS cell viability counter screen (AID 1963580); also: nearly all actives have a fitted effect of over 45% in size
Procedure, shortened: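 After the beta-lactamase ratio was read, CellTiter-Glo was added to the same wells and luminescence measured at 30 min; cells had been treated 16 h at 37 C with compounds, rat liver microsomes and NADPH (0.5 mg/mL final each).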

[10] = p53 small molecule agonists, cell-based qHTS assay (AID 1963582; active = well fitted activation curve with a large enough effect in the signal ratio in the repeat runs, not every such curve was filed as active; the % refers to the signal ratio)
Procedure, shortened: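 Cells carrying a p53-responsive bla reporter are treated with test compounds for 16 h at 37 C; beta-lactamase activity is then detected with LiveBLAzer B/G FRET substrate after 2 h at room temperature.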

[11] = biological target: 5-hydroxytryptamine receptor 2A (Homo sapiens) (UniProt P28223); assay: 5-hydroxytryptamine receptor 2A (HTR2A) small molecule agonists, cell-based qHTS assay (AID 1963587); also: nearly all actives have a fitted effect of over 30% in size
Procedure, shortened: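 CHO cells stably expressing human HTR2A, plated 18 h, loaded with calcium dye 1 h at 37 C. Agonist mode: compounds added and intracellular calcium fluorescence recorded kinetically for 2 min at 1 sec intervals.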

[12] = biological target: Muscarinic acetylcholine receptor M1 (Homo sapiens) (UniProt P11229); assay: Cholinergic receptor muscarinic 1 (CHRM1) small molecule antagonists, cell-based qHTS assay (AID 1963588); also: nearly all actives have a fitted effect of over 40% in size
Procedure, shortened: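 Compounds were tested at 15 concentrations in three independent runs. Dye-loaded CHRM1-CHO cells were exposed 5 min at room temperature before stimulation by acetylcholine added at 50nM. Intracellular calcium was read kinetically on FDSS for 3 min.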

[13] = biological target: Muscarinic acetylcholine receptor M1 (Homo sapiens) (UniProt P11229); assay: Cholinergic receptor muscarinic 1 (CHRM1) small molecule agonists, cell-based qHTS assay (AID 1963589); also: nearly all actives have a fitted effect of over 35% in size
Procedure, shortened: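 Cells were plated and incubated 18 h at 37 C/5% CO2, loaded with calcium dye for 1 h at 37 C, then treated with compounds in DMSO. Fluorescence was recorded kinetically at 1 sec intervals.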

[14] = cAMP Responsive Elements (CRE) small molecule agonists, cell-based qHTS assay (AID 1963590)
Procedure, shortened: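 Cells carrying a CRE-driven beta-lactamase reporter (HEK 293T) are seeded, incubated overnight (18 h), and treated with test compounds for 3 h at 37 C; reporter activity is then detected with a FRET substrate after 2 h at room temperature.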

[15] = cAMP Responsive Elements (CRE) small molecule antagonists, cell-based qHTS assay (AID 1963591; active = well fitted inhibition curve with a large enough effect in the signal ratio in the repeat runs, not every such curve was filed as active; the % refers to the signal ratio)
Procedure, shortened: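 Cells (CRE-bla HEK 293T, DMEM with 10% dialyzed FBS and 25 mM HEPES) are seeded and incubated 18 h. Compounds are added with NKH477 agonist at 0.25 uM final for 3 h, then FRET substrate for 2 h.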

[16] = biological target: Beta-2 adrenergic receptor (Homo sapiens) (UniProt P07550); assay: Adrenergic beta2 receptor (ADRB2) small molecule antagonists, cell-based qHTS assay (AID 1963592); also: series mostly up to about 92 µM; nearly all actives have a fitted effect of over 50% in size
Procedure, shortened: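 Assay format: CHO-ADRB2 cells, 18-20hr seeding at 37C/5% CO2, then compound plus 1nM isoproterenol agonist mix for 0.5hr RT. Homogeneous time-resolved fluorescence cAMP detection after 1hr, expressed as 665/615 nm ratio.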

[17] = biological target: Beta-2 adrenergic receptor (Homo sapiens) (UniProt P07550); assay: Adrenergic beta2 receptor (ADRB2) small molecule agonists, cell-based qHTS assay (AID 1963593);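 also: CHO cells stably overexpressing human ADRB2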
Procedure, shortened: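 CHO cells stably over-expressing ADRB2 were plated overnight at 37C, then dosed with compounds plus a stimulation mix containing 100uM IBMX and 25uM Ro-20-1724 for 0.5hr at room temperature. cAMP was measured by HTRF competition, 1hr.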

[18] = biological target: D(2) dopamine receptor (Homo sapiens) (UniProt P14416); assay: Dopamine D2 receptor (DRD2) small molecule agonists, cell-based qHTS assay (AID 1963594); also: nearly all actives have a fitted effect of over 35% in size
Procedure, shortened: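 HEK293 cells stably expressing human DRD2, pre-treated with PDE inhibitor Ro20-1724 (0.1 mM final) and compound 10 min at room temperature, then stimulated with NKH477 (200nM […]) for 30 min. cAMP read by HTRF (665/620 nm).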

[19] = biological target: D(2) dopamine receptor (Homo sapiens) (UniProt P14416); assay: Dopamine D2 receptor (DRD2) small molecule antagonists, cell-based qHTS assay (AID 1963595; active = well fitted inhibition curve with a large enough effect in the signal ratio in the repeat runs, with a control signal flat; the % refers to the signal ratio)
Procedure, shortened: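 Cells were plated and grown for 24 h at 37 °C. Ro20-1724 (0.1 mM final) went in first, then compound for 10 min. NKH477 (200 nM) with quinpirole (12 nM) followed for 30 min at RT, then HTRF detection reagents for 1 h.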
% is scaled to controls: 0 for no effect and ±100 for the full control effect.

5-hydroxytryptamine receptor 2A (Homo sapiens), sequence (P28223 whole entry, looked up): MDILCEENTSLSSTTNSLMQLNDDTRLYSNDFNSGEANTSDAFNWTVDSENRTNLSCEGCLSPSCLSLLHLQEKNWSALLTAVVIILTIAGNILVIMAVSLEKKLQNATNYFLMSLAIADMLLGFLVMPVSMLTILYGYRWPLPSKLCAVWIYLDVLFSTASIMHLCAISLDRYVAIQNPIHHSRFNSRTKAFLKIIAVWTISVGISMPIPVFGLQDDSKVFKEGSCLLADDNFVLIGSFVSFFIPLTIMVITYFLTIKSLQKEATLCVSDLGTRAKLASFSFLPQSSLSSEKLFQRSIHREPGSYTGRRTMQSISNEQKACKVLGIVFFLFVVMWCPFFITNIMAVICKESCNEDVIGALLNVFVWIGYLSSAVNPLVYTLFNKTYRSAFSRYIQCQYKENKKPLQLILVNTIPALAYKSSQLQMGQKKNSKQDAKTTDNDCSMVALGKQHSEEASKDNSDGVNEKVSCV
Gonadotropin-releasing hormone receptor (Homo sapiens), sequence (P30968 whole entry, looked up): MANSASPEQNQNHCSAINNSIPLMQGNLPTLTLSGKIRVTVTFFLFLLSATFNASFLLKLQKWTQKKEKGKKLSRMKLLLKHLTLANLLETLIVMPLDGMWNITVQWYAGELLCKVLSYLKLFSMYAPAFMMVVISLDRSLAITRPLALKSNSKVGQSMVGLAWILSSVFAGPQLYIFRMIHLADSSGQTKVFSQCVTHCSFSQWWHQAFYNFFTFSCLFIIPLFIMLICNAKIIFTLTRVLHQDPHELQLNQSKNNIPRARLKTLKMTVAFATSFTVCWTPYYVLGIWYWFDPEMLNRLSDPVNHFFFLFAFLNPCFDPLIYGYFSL
KiSS-1 receptor (Homo sapiens), sequence (Q969F8 whole entry, looked up): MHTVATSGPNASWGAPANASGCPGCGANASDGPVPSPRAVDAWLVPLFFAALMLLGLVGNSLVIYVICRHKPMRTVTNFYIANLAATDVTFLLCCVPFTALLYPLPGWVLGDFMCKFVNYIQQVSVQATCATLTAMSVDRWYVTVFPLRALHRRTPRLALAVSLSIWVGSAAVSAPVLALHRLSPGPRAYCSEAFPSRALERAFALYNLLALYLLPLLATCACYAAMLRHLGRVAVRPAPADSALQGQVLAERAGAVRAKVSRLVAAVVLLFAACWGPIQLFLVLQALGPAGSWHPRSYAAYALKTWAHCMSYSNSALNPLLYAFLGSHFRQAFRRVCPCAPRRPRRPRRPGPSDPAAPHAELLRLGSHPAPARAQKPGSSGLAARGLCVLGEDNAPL
Beta-2 adrenergic receptor (Homo sapiens), sequence (P07550 whole entry, looked up): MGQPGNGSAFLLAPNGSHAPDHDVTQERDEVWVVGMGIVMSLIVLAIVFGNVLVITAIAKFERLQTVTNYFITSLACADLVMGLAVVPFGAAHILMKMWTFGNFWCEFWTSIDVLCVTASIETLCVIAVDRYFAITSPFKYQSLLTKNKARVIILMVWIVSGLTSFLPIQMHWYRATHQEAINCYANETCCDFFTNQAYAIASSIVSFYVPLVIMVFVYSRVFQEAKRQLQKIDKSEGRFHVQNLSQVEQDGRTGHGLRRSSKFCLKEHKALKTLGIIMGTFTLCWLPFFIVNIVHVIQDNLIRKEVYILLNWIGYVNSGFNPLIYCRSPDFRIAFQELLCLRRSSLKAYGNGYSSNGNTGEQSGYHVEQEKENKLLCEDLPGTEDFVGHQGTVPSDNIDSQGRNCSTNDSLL
D(2) dopamine receptor (Homo sapiens), sequence (P14416 whole entry, looked up): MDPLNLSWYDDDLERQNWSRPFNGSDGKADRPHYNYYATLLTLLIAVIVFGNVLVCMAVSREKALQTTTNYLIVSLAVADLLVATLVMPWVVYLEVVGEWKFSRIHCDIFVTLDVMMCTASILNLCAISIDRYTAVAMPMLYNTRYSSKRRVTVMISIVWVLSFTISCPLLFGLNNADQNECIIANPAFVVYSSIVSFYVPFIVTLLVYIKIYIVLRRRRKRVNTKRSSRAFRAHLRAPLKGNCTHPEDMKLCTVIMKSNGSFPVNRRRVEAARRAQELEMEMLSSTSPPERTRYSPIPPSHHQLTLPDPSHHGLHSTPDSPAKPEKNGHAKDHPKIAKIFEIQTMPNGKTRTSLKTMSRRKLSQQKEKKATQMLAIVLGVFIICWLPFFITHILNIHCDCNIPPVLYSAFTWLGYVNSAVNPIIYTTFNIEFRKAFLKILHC
Muscarinic acetylcholine receptor M1 (Homo sapiens), sequence (P11229 whole entry, looked up): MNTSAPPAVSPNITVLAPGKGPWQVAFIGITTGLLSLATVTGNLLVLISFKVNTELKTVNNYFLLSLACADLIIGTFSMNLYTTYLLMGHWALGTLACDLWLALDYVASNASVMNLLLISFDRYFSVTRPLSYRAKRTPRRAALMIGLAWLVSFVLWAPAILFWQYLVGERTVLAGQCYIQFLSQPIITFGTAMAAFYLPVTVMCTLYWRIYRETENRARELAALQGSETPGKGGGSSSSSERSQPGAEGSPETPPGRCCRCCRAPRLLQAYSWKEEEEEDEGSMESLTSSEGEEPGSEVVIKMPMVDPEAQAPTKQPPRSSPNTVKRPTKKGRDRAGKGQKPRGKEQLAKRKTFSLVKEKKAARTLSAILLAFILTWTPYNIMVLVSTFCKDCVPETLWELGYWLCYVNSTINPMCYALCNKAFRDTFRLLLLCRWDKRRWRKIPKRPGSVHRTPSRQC

Cc1ccc2ccccc2c1[N+](=O)[O-]
inactive: Potency [1] | Potency [2] | Potency [3] | Potency [4] | Potency [5] | Potency [6] | Potency [7] | Potency [8] | Potency [9] | Potency [10] | Potency [11] | Potency [12] | Potency [13] | Potency [14] | Potency [15] | Potency [16] | Potency [17] | Potency [18] | Potency [19]

C=CCOCC(CC)(CO)COCC=C
inactive: Potency [1] | Potency [2] | Potency [3] | Potency [4] | Potency [5] | Potency [6] | Potency [7] | Potency [8] | Potency [9] | Potency [10] | Potency [11] | Potency [12] | Potency [14] | Potency [15] | Potency [16] | Potency [18] | Potency [19]

COC(=O)c1cc(Cl)ccc1OC
inactive: Potency [1] | Potency [2] | Potency [3] | Potency [4] | Potency [5] | Potency [6] | Potency [7] | Potency [8] | Potency [9] | Potency [10] | Potency [11] | Potency [12] | Potency [13] | Potency [14] | Potency [15] | Potency [16] | Potency [17] | Potency [18] | Potency [19]

CCCOCCC
inactive: Potency [1] | Potency [2] | Potency [3] | Potency [4] | Potency [5] | Potency [6] | Potency [7] | Potency [8] | Potency [9] | Potency [10] | Potency [11] | Potency [12] | Potency [13] | Potency [14] | Potency [15] | Potency [16] | Potency [17] | Potency [18] | Potency [19]

NC(=O)CCCCC(N)=O
inactive: Potency [1] | Potency [2] | Potency [3] | Potency [4] | Potency [5] | Potency [6] | Potency [7] | Potency [8] | Potency [9] | Potency [10] | Potency [11] | Potency [12] | Potency [13] | Potency [15] | Potency [16] | Potency [19]

Fc1ccccc1-c1ccccc1
inactive: Potency [1] | Potency [2] | Potency [3] | Potency [4] | Potency [5] | Potency [6] | Potency [7] | Potency [8] | Potency [9] | Potency [10] | Potency [11] | Potency [12] | Potency [13] | Potency [14] | Potency [16] | Potency [18] | Potency [19]

CCC(O)CO (configuration not stated)
inactive: Potency [1] | Potency [2] | Potency [3] | Potency [4] | Potency [5] | Potency [6] | Potency [7] | Potency [8] | Potency [9] | Potency [10] | Potency [11] | Potency [12] | Potency [15] | Potency [16] | Potency [17] | Potency [18] | Potency [19]

O=C(O)CN(CCN(CC(=O)O)CC(=O)O)CCN(CC(=O)O)CC(=O)O
inactive: activity change, negative = cytotoxicity [1] -0.92% [at 19 µM] | activity, positive = activation [2] -0.151% [at 19 µM] | activity change [3] -0.364% [at 11.8 µM, stronger effect = higher value] | activation [4] -1.13% [at 15.8 µM] | activation [5] 1.29% [at 11.8 µM] | activation [6] -9.98% [at 13.5 µM] | activation [7] -0.423% [at 13.6 µM] | activity change, negative = cytotoxicity [8] -3.04% [at 13.5 µM] | activity change, negative = cytotoxicity [9] -9.7% [at 13.5 µM] | activation [10] 12.4% [at 13.5 µM] | activation [11] 7.55% [at 15.9 µM] | activity, negative = inhibition [12] 9.64% [at 12.6 µM] | activation [13] -0.409% [at 15.8 µM] | activation [14] 1.22% [at 19 µM] | activity change, negative = inhibition [15] 3.68% [at 18.9 µM] | activity change, negative = inhibition [16] 2.09% [at 19 µM] | activation [18] -12% [at 19 µM] | activity change, negative = inhibition [19] 6.7% [at 18.9 µM]
